NPC1 prom act: activates the NPC1 promoter; Huh7 NPC1 promoter luciferase reporter, 24 h; Potency, µM (top dose mostly 9.22 µM), without a hit: at the highest dose activation, hits mostly activators; 320,000 compounds, 2.4% hits; AID 485313; further: % of control where 0% means no effect; nearly all actives have a fitted effect of over 60% in size
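Stable NPC1-promoter luciferase Huh7 line; cpd (DMSO) 24 h, 37 °C, 5% CO2; Amplite luciferase reagent 10 min RT; luminescence readout. qHTS format.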
Rab9 prom act: Rab9 promoter activation; Huh7 Rab9 promoter-luciferase reporter, luminescence, 24 h; Potency, µM (doses to about 9.22 µM), inactives show at the highest dose activation, negative = inhibition, usual class: activators; 320,000 compounds, 2.8% hits; AID 485297; further: % of control where 0% means no effect; nearly all actives have a fitted effect of over 60% in size
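Luminescence from Amplite-detected luciferase (10 minutes, ambient) reports Rab9 promoter activation. Before that, stable Rab9-luciferase Huh7 cells (1500/well, reduced-serum OP-MEM I plus 10% FBS) were exposed to compound for 24 hours at 37C.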
SMN2 splice up: increases expression of the SMN2 splice variant; HEK293 SMN2-luciferase splicing reporter, luminescence, 30-36 h; Potency, µM (top dose mostly 46.1 µM), without a hit: top-dose activity change, positive = activation, actives largely listed as activators; 210,000 compounds, 2.8% hits; further: % of control where 0% means no effect; nearly all actives have a fitted effect of over 55% in size
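HEK293 cells carry an SMN2 minigene-luciferase reporter in which exon 7 inclusion puts luciferase in frame. Cells were seeded at 2000 cells/well, attached for 10-12 hours, then exposed to compounds for 30-36 hours at 37C before ONE-Glo luminescence.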
Luc counter: Kinase-Glo luciferase inhibition (counter-screen). Q27757. Potency, µM (titrated, usually from 38.3 µM), without a hit: at the top dose activity change, negative = inhibition, hits mostly inhibitors. AID 1379. 200,000 compounds, 0.28% hits. Kinase-Glo luciferase, ATP luminescence, 8 min; further: on the % scale 0 is the no-effect control and ±100 the full control effect; nearly all actives have a fitted effect of over 60% in size
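Kinase-Glo luciferase light output from ATP and luciferin was measured with 10 uM ATP, within the enzyme's linear range. Buffer: 50 mM imidazole pH 7.2, 50 mM KCl, 7 mM MgCl2, 0.01% Tween 20, 0.05% BSA; luminescence read after 8 min at ambient temperature.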
FLuc modulator: firefly luciferase modulation, counter-screen for miR-21 project | AID 588342 | Potency, µM (titrated, usually from 57.5 µM), for inactives: at the top dose activity change, negative = inhibition, usual class: inhibitors | purified FLuc, Km substrates, luminescence inhibition | P08659 | 360,000 compounds, 6.9% hits;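 further: plate controls were vehicle for no effect and reference inhibitor for full effect; nearly all actives have a fitted effect of over 55% in size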
Target sequence (P08659 whole entry, looked up): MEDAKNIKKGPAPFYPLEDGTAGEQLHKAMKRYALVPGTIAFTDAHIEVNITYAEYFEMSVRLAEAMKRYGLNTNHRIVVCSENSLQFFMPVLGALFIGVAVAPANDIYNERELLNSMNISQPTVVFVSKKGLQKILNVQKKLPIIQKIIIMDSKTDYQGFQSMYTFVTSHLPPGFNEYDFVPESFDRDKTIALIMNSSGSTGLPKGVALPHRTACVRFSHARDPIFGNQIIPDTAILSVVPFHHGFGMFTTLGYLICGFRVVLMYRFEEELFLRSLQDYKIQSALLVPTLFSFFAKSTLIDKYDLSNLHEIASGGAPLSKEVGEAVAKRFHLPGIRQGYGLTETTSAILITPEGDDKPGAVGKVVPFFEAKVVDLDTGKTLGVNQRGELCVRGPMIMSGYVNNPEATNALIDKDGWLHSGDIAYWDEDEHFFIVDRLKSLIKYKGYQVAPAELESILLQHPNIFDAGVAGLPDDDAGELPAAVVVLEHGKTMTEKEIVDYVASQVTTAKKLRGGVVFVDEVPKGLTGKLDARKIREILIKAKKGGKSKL
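Biochemical qHTS of compounds, final roughly 60 µM downward over six points, against 10 nM purified firefly luciferase using Km concentrations of substrates (10 uM D-luciferin, 10 uM ATP) in Tris acetate pH 7.5 buffer; luminescence output.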
ELG1 genotox: induces genotoxicity in HEK293T cells with luciferase-tagged ELG1; Potency, µM (doses to about 46 µM), for the others: at the top dose activity change, positive = activation, usual class: activators; AID 504466; HEK293T ELG1-luciferase reporter, luminescence, 16 h; 330,000 compounds, 1.3% hits; further: % of control where 0% means no effect; nearly all actives have a fitted effect of over 60% in size
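Genotoxic stress is detected as increased luminescence from luciferase-tagged ELG1 in HEK293T cells, measured with ONE-Glo after a 16 hr treatment at 37 °C.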
* hit, by the source's call; [ ] = dose if it differs, or a comment. Hits are enriched below; roughly 7.5% of the tested compounds scored in any of these assays. The call rests on the fitted dose curve; in most records, active means well fitted curve in the direction sought with a large enough effect; inconclusive means small, poorly fitted or top-dose-only effect, or another doubt; inactive means no such curve, though single readings can be large; an effect the other way counts as inactive or inconclusive. Potency means the concentration at half of the fitted maximal effect.

`Cc1ccc(-n2ncc3c(NNC(=O)Cc4ccccc4)ncnc32)cc1` gave NPC1 prom act -5%, Rab9 prom act -4%, SMN2 splice up -18%, Luc counter 0%, FLuc modulator inconclusive and ELG1 genotox 4%.
CCN(CC)C(=O)Cn1cc(C(=O)C(=O)NCCCN2CCOCC2)c2ccccc21 was read as NPC1 prom act 2%, Rab9 prom act 9%, FLuc modulator 1% and ELG1 genotox 3%.
`CCOc1ccc(NC(=O)Nc2cccn(Cc3ccccc3)c2=O)cc1` gave NPC1 prom act 3%, Rab9 prom act 0%, SMN2 splice up -20%, Luc counter -4%, FLuc modulator 9.5µM* and ELG1 genotox -1%.
`O=C(CSc1ccc2c(c1)OCCO2)Nc1ccc2c(c1)OCO2` gave NPC1 prom act -1%, Rab9 prom act 0%, SMN2 splice up -7%, Luc counter 19%, FLuc modulator inconclusive and ELG1 genotox 0%.
Screening Cc1nn(-c2ccc(N3CCCC3)nn2)c(C)c1CCC(=O)Nc1ccccc1 returned FLuc modulator -6%.
For Cc1cccc(CCNC(=O)c2cccc(N3CCCC3=O)c2)c1 the results were NPC1 prom act 1.4µM*, Rab9 prom act 2.5µM*, FLuc modulator 11µM* and ELG1 genotox inconclusive.
`Cc1cccc(N2CCN(C(=O)CCCn3c(=O)[nH]c4ccsc4c3=O)CC2)c1C` gave SMN2 splice up -2% and FLuc modulator 4%.
Screening O=C(c1cc(-c2ccccc2)nc2ccccc12)N1CCCc2ccccc21 returned NPC1 prom act -1%, Rab9 prom act 11%, SMN2 splice up -12%[1.84 µM], Luc counter -1%, FLuc modulator 17µM* and ELG1 genotox -3%.
`CC(C)(C)NC(=O)c1ccccc1NC(=O)c1ccc2c(c1)OCO2` gave NPC1 prom act -4%, Rab9 prom act -5%, SMN2 splice up -4%, Luc counter 0%, FLuc modulator -6% and ELG1 genotox 3%.
For COc1ccc(Cl)cc1NC(=O)CN(C)C(=O)c1ccc(N2CCCCCC2)c([N+](=O)[O-])c1 the results were NPC1 prom act -5%, Rab9 prom act -5%, FLuc modulator 3% and ELG1 genotox -4%.
Screening CCN1C(=O)/C(=C/C=C2/SCCN2C)SC1=S returned NPC1 prom act 0.45µM*, Rab9 prom act 0.45µM*, SMN2 splice up inconclusive, Luc counter -18%, FLuc modulator 0.85µM* and ELG1 genotox inconclusive.
CCCCCCc1ccc(N2C[C@H](Cc3ccccc3)[C@@H](CC(=O)Nc3ccccc3)C2=O)cc1 was read as NPC1 prom act -2%, Rab9 prom act 0%, FLuc modulator -7% and ELG1 genotox -7%.
For Cc1ccc(-c2oc3ccccc3c(=O)c2O)cc1 the results were NPC1 prom act 25%, Rab9 prom act 27%, SMN2 splice up 6%, Luc counter -3%, FLuc modulator inconclusive and ELG1 genotox 23µM*.
`Cc1c(Cl)cccc1Nc1nc(N)nc(CSc2ncccn2)n1` gave NPC1 prom act 23%, Rab9 prom act inconclusive, SMN2 splice up 8%, Luc counter 16%, FLuc modulator inconclusive and ELG1 genotox 16µM*.
For Cc1cccc(NC(=O)CN2CCCCCC2)c1 the results were NPC1 prom act -6%, Rab9 prom act 1%, FLuc modulator 6% and ELG1 genotox 2%.
Screening CCCCSc1nnc2c(n1)[nH]c1ccccc12 returned NPC1 prom act inconclusive, Rab9 prom act 1.3µM*, SMN2 splice up 3.5µM*, Luc counter 0%, FLuc modulator inconclusive and ELG1 genotox inconclusive.
COc1ccc(N(CC(=O)Nc2ccccc2OC)S(=O)(=O)c2ccc(NC(C)=O)cc2)cc1 was read as NPC1 prom act -23%, Rab9 prom act -3%, FLuc modulator 4% and ELG1 genotox -16%.
For Nc1c(-c2cccc(Cl)c2)cnc2c(-c3ccccc3)cnn12 the results were NPC1 prom act 1.3µM*, Rab9 prom act inconclusive, FLuc modulator 4.3µM* and ELG1 genotox inconclusive.
CC(NC(=O)c1ccc(C23CC4CC(CC(C4)C2)C3)cc1)C(=O)O (stereo not drawn) was read as NPC1 prom act 0%, Rab9 prom act 1%, SMN2 splice up 10%, Luc counter 0%, FLuc modulator 19µM* and ELG1 genotox -2%.
For COc1cccc(C2NC(=O)c3ccccc3O2)c1OC (stereo not drawn) the results were NPC1 prom act -1%, Rab9 prom act 8%, SMN2 splice up -15%, Luc counter -2%, FLuc modulator -3% and ELG1 genotox 0%.
For CN=C1S/C(=C\c2ccc(N3CCCC3)c(F)c2)C(=O)N1C the results were NPC1 prom act 27%, Rab9 prom act inconclusive, SMN2 splice up inconclusive, Luc counter 1%, FLuc modulator 4.8µM* and ELG1 genotox inconclusive.
`Cc1cc(C)cc(OC(=O)c2cc(-c3ccc4c(c3)OCCO4)on2)c1` gave FLuc modulator -29%.
`O=C(c1ccco1)N1CCN(c2nc(-c3ccc(F)cc3)cs2)CC1` gave NPC1 prom act -2%, Rab9 prom act 10%, Luc counter -3%, FLuc modulator 24µM* and ELG1 genotox -4%.
`O=c1cc(-c2ccccc2)[nH]n1-c1ccc([N+](=O)[O-])cc1` gave NPC1 prom act 20%, Rab9 prom act inconclusive, SMN2 splice up -9%, Luc counter -6%, FLuc modulator 15µM* and ELG1 genotox -2%.
Cc1ccc([C@H]2C(C(=O)O)=CC[C@@H](c3ccc(C)cc3)N2S(=O)(=O)c2ccccc2C)cc1 was read as ELG1 genotox -2%.
`CC(Cc1ccc(Cl)cc1)N1CCC(n2nccc2NC(=O)C2CCCC2)CC1` (stereo not drawn) gave NPC1 prom act -1%, Rab9 prom act -3%, FLuc modulator -1% and ELG1 genotox 0%.
For O=C(CNC(=O)c1ccccc1)c1ccccc1 the results were NPC1 prom act 0.71µM*, Rab9 prom act 0.45µM*, FLuc modulator 6.7µM* and ELG1 genotox inconclusive.
Cc1cc(C)c2sc(N3CCN(C(=O)C4CC4)CC3)nc2c1 was read as FLuc modulator 12µM*.
For O=C1NC(=S)N/C1=C/c1ccc2c(c1)OCO2 the results were NPC1 prom act -5%, Rab9 prom act -14%, FLuc modulator inconclusive and ELG1 genotox -15%.

Screening results: PubChem, National Center for Advancing Translational Sciences (NCATS)
